# Source: PubChem BioAssay (NCATS)
# Where “and” joins values, the source holds several entries; their conditions need not be identical. Equal entries are not always repeated. Inconclusive results are not listed. Calls of active or inactive are those of the source. Calls come from the whole dose curve; as a rule, active = well fitted cell-killing curve with a large enough effect; inconclusive = small, poorly fitted or top-dose-only effect; inactive = no such curve, though single readings can be large or run the other way.
# Assay: qHTS of pediatric cancer cell lines to identify multiple opportunities for drug repurposing: Primary screen for SK-N-SH cells (AID 1347098); note: nearly all actives have a fitted effect of over 65% in size;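 for activity change, negative = cytotoxic: DMSO served as neutral control and bortezomib at 2.3 µM as positive control; % is set by controls: 0 for no effect and ±100 for the full control effect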
# Details: SK-N-SH viability, CellTiter-Glo luminescence, 48 h; series mostly up to 57 µM; activity change, negative = cytotoxic: at the top concentration
# Method in brief: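 Cells (500-1,000/well) rested 5 h, then received compounds for 48 h; metabolically active cells were measured by CellTiter-Glo luminescence. Final concentrations spanned up to 46 µM (MIPE, 11-point) or 0.59 nM-46 µM (NPC, 8-point) in primary screens, 11-point in follow-ups.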
# Potency is the fitted concentration of half-maximal effect.
Structure (SMILES),Potency,"activity change, negative = cytotoxic"
Clc1ccc(CSC(Cn2ccnc2)c2ccc(Cl)cc2Cl)cc1 (stereo unspecified),34.4 µM (active),–
C[C@@H]1CC[C@H]2[C@@H](C)C(=O)O[C@@H]3O[C@@]4(C)CC[C@@H]1[C@]32OO4,–,-9.52% (inactive)
C[C@]12C=CC(=O)C=C1CC[C@@H]1[C@@H]2CC[C@@]2(C)[C@H]1CC[C@]2(C)O,–,-12.7% (inactive)
CC[C@H]1C[C@@H]2C[C@H]3c4[nH]c5ccc(OC)cc5c4CCN(C2)[C@@H]13,30.9 µM (active),–
C[C@@H]1C[C@@H]([C@H](O)CC2CC(=O)NC(=O)C2)C(=O)[C@@H](C)C1,4.86 µM (active) and 8.57 µM (active),–
C=CCN1CC[C@]23CCCC[C@H]2[C@H]1Cc1ccc(O)cc13,–,-13.3% (inactive)
CCS(=O)(=O)C(C)(C)S(=O)(=O)CC,–,-4.24% (inactive)
O=C(O)CCCCCCNC1c2ccccc2CCc2ccccc21,–,-0.9% (inactive)
CN(C)C(=S)SSC(=S)N(C)C,0.244 µM (active),–
Cc1ncc2n1-c1ccc(Cl)cc1C(c1ccccc1F)=NC2,–,-25.8% (inactive)
C[C@]12CC[C@H]3[C@@H](CCC4=CC(=O)CC[C@@]43C)[C@@H]1CC[C@@H]2C(=O)O,–,11.4% (inactive)
O=C(CCCCl)c1ccc(F)cc1,–,1.42% (inactive)
CCCCCCCCC(=O)NCc1ccc(O)c(OC)c1,0.0014 µM (active),–
O=C(NC(=O)c1c(F)cccc1F)Nc1cc(Cl)c(OC(F)(F)C(F)C(F)(F)F)cc1Cl (stereo unspecified),–,-13.5% (inactive)
CCOC(=O)NC(O)C(Cl)(Cl)Cl (stereo unspecified),–,3.52% (inactive)
CC(Cc1ccccc1)NCc1ccccc1Cl (stereo unspecified),–,-14% (inactive)
C[C@]12Cc3nonc3C[C@@H]1CC[C@@H]1[C@@H]2CC[C@@]2(C)[C@H]1CC[C@]2(C)O,–,-9.71% (inactive)

# Assay: qHTS of pediatric cancer cell lines to identify multiple opportunities for drug repurposing: Primary screen for NB1643 cells (AID 1347099); note: nearly all actives have a fitted effect of over 50% in size;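 for activity change, negative = cytotoxic: plate controls were DMSO neutral control for no effect and bortezomib positive control for full effect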
# Details: NB1643 neuroblastoma viability, CellTiter-Glo luminescence, 48 h; series mostly up to 46 µM; activity change, negative = cytotoxic: at the top concentration
# Method in brief: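 Plated cells (500-1,000 per well, growth media) were allowed to settle for 5 hours, treated with compound dilutions for 48 hours, then lysed with CellTiter-Glo for 15 min at room temperature before luminescence reading.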
Structure (SMILES),"activity change, negative = cytotoxic",Potency
c1ccc2nc(N3CCNCC3)ccc2c1,-12.8% (inactive),–
Nc1ccc(Cl)cc1C(=O)c1ccccc1F,-7.69% (inactive),–
CN1CCC(N(Cc2ccccc2)c2ccccc2)CC1,4.35% (inactive),–
CC(=O)OC1(c2ccccc2)CCN(CCc2ccccc2)CC1,-6.63% [at 92.7 µM] (inactive),–
Oc1ccc([C@H]2CNCc3c2ccc(O)c3O)cc1O,-12.1% (inactive),–
C[C@]12CC[C@H]3[C@@H](CCC4=CC(=O)CC[C@@H]43)[C@@H]1CC[C@@H]2O,3.87% (inactive),–
CCO[C@H]1O[C@@H]2OC3(C)CC[C@H]4[C@H](C)CC[C@@H]([C@H]1C)[C@@]24OO3,4.3% (inactive),–
CC(CC(C#N)(c1ccccc1)c1ccccc1)N(C)C (stereo unspecified),-22.2% [at 92.7 µM] (inactive),–
CC[C@H]1C[C@@H]2C[C@H]3c4[nH]c5ccc(OC)cc5c4CCN(C2)[C@@H]13,-1.98% [at 92.7 µM] (inactive),–
C[C@@H]1C[C@@H]([C@H](O)CC2CC(=O)NC(=O)C2)C(=O)[C@@H](C)C1,–,0.296 µM (active)
C[N+]1(C)[C@@H]2CC[C@H]1CC(OC(=O)C(CO)c1ccccc1)C2 (stereo partly specified),-12.1% (inactive),–
CC[C@H]1C[C@H]2[C@@H]3CCC4=CC(=O)CC[C@@H]4[C@H]3CC[C@]2(C)[C@H]1O,-8.51% (inactive),–
CCC(=O)OC1(c2ccccc2)CCN(C)CC1,-4.17% [at 92.7 µM] (inactive),–
CCC(=O)O[C@H]1CC[C@H]2[C@@H]3CCC4=CC(=O)CC[C@]4(C)[C@H]3CC[C@]12C,12.9% (inactive),–
CC[C@]1(O)CC[C@H]2[C@@H]3CCC4=CCCC[C@@H]4[C@H]3CC[C@@]21C,-30.2% (inactive),–
O=C(NC(=O)c1c(F)cccc1F)Nc1cc(Cl)c(OC(F)(F)C(F)C(F)(F)F)cc1Cl (stereo unspecified),1.36% (inactive),–
Nc1ccc(N)cc1,-3.49% (inactive),–
N#Cc1nn(-c2c(Cl)cc(C(F)(F)F)cc2Cl)c(N)c1S(=O)C(F)(F)F (stereo unspecified),-13.1% (inactive),–

# Assay: qHTS of pediatric cancer cell lines to identify multiple opportunities for drug repurposing: Primary screen for LAN-5 cells (AID 1347100);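 for activity change, negative = cytotoxic: plate controls were DMSO neutral control for no effect and bortezomib positive control for full effect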
# Details: LAN-5 neuroblastoma viability, CellTiter-Glo luminescence, 48 h; series mostly up to 46 µM; activity change, negative = cytotoxic: at the top concentration
# Method in brief: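 Viability after 48 h compound treatment at 37C, 500-1,000 cells/well, read as ATP luminescence with CellTiter-Glo. Primary screens used 11-point (MIPE, 0.78 nM-46 µM) or 8-point (NPC, 0.59 nM-46 µM) final concentrations; follow-up screens used 11-point dilutions.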
Structure (SMILES),"activity change, negative = cytotoxic",Potency
c1ccc2nc(N3CCNCC3)ccc2c1,-4.26% (inactive),–
Nc1ccc(Cl)cc1C(=O)c1ccccc1F,2.96% (inactive),–
CN1CCC(N(Cc2ccccc2)c2ccccc2)CC1,0.518% (inactive),–
O=C1NCN(c2ccccc2)C12CCN(CCCOc1ccc(F)cc1)CC2,-27.6% (inactive),–
C[C@]12C=CC(=O)C=C1CC[C@@H]1[C@@H]2CC[C@@]2(C)[C@H]1CC[C@]2(C)O,-17.7% (inactive),–
C[C@]12CC[C@H]3[C@@H](CCC4=CC(=O)CC[C@@H]43)[C@@H]1CC[C@@H]2O,0.459% (inactive),–
CC(CC(C#N)(c1ccccc1)c1ccccc1)N(C)C (stereo unspecified),-25% [at 92.7 µM] (inactive),–
CCS(=O)(=O)C(C)(C)S(=O)(=O)CC,-0.857% (inactive),–
CC[C@H]1C[C@H]2[C@@H]3CCC4=CC(=O)CC[C@@H]4[C@H]3CC[C@]2(C)[C@H]1O,-19.6% (inactive),–
O=C(O)CCCCCCNC1c2ccccc2CCc2ccccc21,9.74% (inactive),–
CN(C)C(=S)SSC(=S)N(C)C,–,0.266 µM (active)
Clc1ccc(CO/N=C(\Cn2ccnc2)c2ccc(Cl)cc2Cl)c(Cl)c1,–,23.7 µM (active)
O=C(N[C@@H]1N=C(c2ccccc2F)c2cccc3c2N(CC3)C1=O)c1cc2ccccc2[nH]1,-0.764% (inactive),–
C[C@]12CC[C@H]3[C@@H](CCC4=CC(=O)CC[C@@]43C)[C@@H]1CC[C@@H]2C(=O)O,17% (inactive),–
C[C@H](N)[C@H](O)c1ccc(O)c(O)c1,–,26.6 µM (active)
O=C(CCl)c1ccc(Cl)cc1Cl,–,16.8 µM (active)
O=C(CCCCl)c1ccc(F)cc1,2.16% (inactive),–
CC[C@]1(O)CC[C@H]2[C@@H]3CCC4=CCCC[C@@H]4[C@H]3CC[C@@]21C,-53.1% (inactive),–
CCCCCCCCC(=O)NCc1ccc(O)c(OC)c1,–,0.001 µM (active)
CCOC(=O)NC(O)C(Cl)(Cl)Cl (stereo unspecified),9.25% (inactive),–
CC(Cc1ccccc1)NCc1ccccc1Cl (stereo unspecified),4.77% (inactive),–
